ELG1 repair inh – inhibitors of ELG1-dependent DNA repair in HEK293T cells; Potency, µM (top dose mostly 46.1 µM), for the others: top-dose activity change, negative = inhibition, usual class: inhibitors; HEK293T ELG1-luciferase reporter, luminescence, 16 h; DNA damage induced by 5-fluorouridine; hit rate 2.3% among 330,000; further: on the % scale 0 is the no-effect control and ±100 the full control effect; nearly all actives have a fitted effect of over 55% in size
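Reporter activity after DNA damage by 5-fluorouridine is monitored. Compound-treated cells incubate 16 hr at 37 °C, then ONE-Glo is added for 30 min before luminescence reading.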
MCF10A rereplic – induces DNA re-replication in MCF 10a normal breast cells; MCF 10A DNA re-replication, Hoechst nuclear intensity, 48 h; Potency, µM (top dose mostly 46.1 µM), without a hit: at the highest dose activity, positive = re-replication, actives largely listed as activators; hit rate 2.9% among 350,000; further: % of control where 0% means no effect; nearly all actives have a fitted effect of over 50% in size
SW480 rerep – DNA re-replication induction in SW480 cells; AID 624297; SW480 DNA re-replication, Hoechst DNA content imaging, 48 h; Potency, µM (doses to about 46.1 µM), inactives show at the highest dose re-replication activation, most hits filed as activators; hit rate 1.8% among 340,000; further: % of control where 0% means no effect; nearly all actives have a fitted effect of over 55% in size
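Treated cells incubate 48 hr (37 C, 5% CO2), are stained 40 min with Hoechst, and nuclear fluorescence is enumerated; a rise in nuclei with high DNA signal marks re-replication.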
Gal4-VP16 FLuc – Gal4-VP16 reporter inhibition counter-screen. Drosophila S2 Gal4-VP16 UAS-luciferase, luminescence, 20 h. Potency, µM (doses to about 53.6 µM), for inactives: top-dose activity, negative = inhibition, usual class: inhibitors. hit rate 3.5% among 310,000;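 further: Gal4-VP16 expression switched on by copper sulfate through the metallothionein promoter; on the % scale 0 is the no-effect control and ±100 the full control effect; nearly all actives have a fitted effect of over 50% in size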
RORg inh – blocks mouse ROR gamma transcriptional activity. Potency, µM (highest dose often 53.6 µM), inactives show at the top dose activity change, negative = inhibition, most hits filed as inhibitors. hit rate 5.4% among 310,000. AID 2551. Drosophila S2 Gal4-RORgamma UAS-luciferase reporter, 20 h; further: on the % scale 0 is the no-effect control and ±100 the full control effect; nearly all actives have a fitted effect of over 60% in size
Target sequence (P51450 whole entry, looked up, the tested form may be a part): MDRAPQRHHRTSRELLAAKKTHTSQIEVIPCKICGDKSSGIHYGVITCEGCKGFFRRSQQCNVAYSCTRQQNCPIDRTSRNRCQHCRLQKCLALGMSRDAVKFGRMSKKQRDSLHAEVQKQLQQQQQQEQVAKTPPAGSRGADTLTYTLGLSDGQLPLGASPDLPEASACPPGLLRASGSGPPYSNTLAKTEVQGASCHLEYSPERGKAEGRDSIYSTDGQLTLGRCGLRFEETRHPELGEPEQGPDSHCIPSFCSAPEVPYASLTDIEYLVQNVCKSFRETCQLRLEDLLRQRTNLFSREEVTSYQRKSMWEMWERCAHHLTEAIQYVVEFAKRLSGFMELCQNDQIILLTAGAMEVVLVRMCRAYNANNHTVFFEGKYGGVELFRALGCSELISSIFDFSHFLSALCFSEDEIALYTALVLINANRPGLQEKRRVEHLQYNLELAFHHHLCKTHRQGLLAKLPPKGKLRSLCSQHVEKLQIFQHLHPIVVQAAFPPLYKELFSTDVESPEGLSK
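Stable Schneider cell line, Gal4 DNA-binding domain fused to ROR gamma, UAS-luciferase. Cmpd 1 hr RT → CuSO4 700 uM final → 20 hr RT → luciferase reagent 10 min → luminescence.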
Starred values were filed as active, the others as inactive; ? = inconclusive; . = no result given; [ ] = dose if it differs, or a comment. This is a sample that favours compounds with a hit; in the whole collection about 10% have one here. The call rests on the fitted dose curve; in most records, active means well fitted curve in the direction sought with a large enough effect; inconclusive means small, poorly fitted or top-dose-only effect, or another doubt; inactive means no such curve, though single readings can be large; an effect the other way counts as inactive or inconclusive. Potency means the concentration at half of the fitted maximal effect.

SMILES	ELG1 repair inh	MCF10A rereplic	SW480 rerep	Gal4-VP16 FLuc	RORg inh
CC(=O)Nc1cc(N=Cc2ccc(O)cc2O)c(Cl)cc1Cl	-1%	21µM*	?	-9%	-12%
O=C(/C=C/c1ccco1)Nc1ccccn1	?	15µM*	5.2µM*	-28%	-45%
Cc1cccc(C)c1NC(=O)c1cnccn1	0%	-2%	1%	.	.
CC(C)c1nnc(NC(=O)c2ccc3c(c2)OCO3)s1	?	0%	-26%	?	6.3µM*
CCc1cccc(NC(=O)Cn2c(=O)c3cccn3c3ccccc32)c1	24%	18µM*	3%	-2%	-38%
COC(=O)c1cc(C)ccc1/C=C1/Cc2c(C)cc(C)cc2C1=O	.	3%	27%	.	.
CN(C)CCN[C@H]1CCC2C3CC=C4C[C@@H](O)CC[C@]4(C)C3CC[C@@]21C (stereo partly specified)	-4%	21µM*	?	.	.
Cc1cc(C)nc(NN=CC2=C(N3CCOCC3)/C(=C/c3ccc(Cl)cc3)CC2)n1	.	?	21µM*	.	.
CCOC(=O)c1cnc2c(C)c(C)ccc2c1NCCN1CCOCC1	?	14%	?	-8%	-9%
Cc1ccc(C(=O)N2CCN(c3ccc(F)cc3)CC2)cc1S(=O)(=O)N1CCCCC1	?	2%	1%	-8%	17%
Cc1ccc(C)c2c1cc(C)c1nnc(SCC(=O)Nc3nc4c(s3)CCCC4)n12	?	21µM*	2%	0%	14%
O=C(Cn1nc2ccccc2n1)N/N=C/c1cc(Cl)cc([N+](=O)[O-])c1O	?	?	12µM*	14µM*	1.8µM*
O=C(Cc1cccs1)NNC(=S)NC(=O)c1ccc(F)c(F)c1	0%	1%	0%	5.6µM*	6.3µM*
COc1ccc([N+](=O)[O-])cc1NC(=O)C(C)N(C)Cc1cccc(OC)c1OC (stereo unspecified)	9.2µM*	30%	17%	?	26%
Cc1cc(S(=O)(=O)NCc2ccccc2)ccc1OCC(=O)N1CCCC1	6%	-1%	3%	7%	16%
Cc1cccc2cc3c(NC(=O)C(C)C)nn(C)c3nc12	?	?	?	-18%	2%
CCOC(=O)/C(=C\c1ccc(C)cc1)NC(=O)c1ccccc1	1%	-8%	-8%	-7%	3%
Cc1cc(C)nc(NS(=O)(=O)c2ccc(NC(=O)CSc3nc4ccccc4[nH]3)cc2)n1	-4%	17%	-7%	4µM*	23%
COC(=O)c1c(C)[nH]c(C(=O)OC(C)C(=O)N(C)C2CCCCC2)c1C (stereo unspecified)	?	-1%	-3%	.	.
O=c1c2cc(Br)ccc2nc(-c2ccccc2)n1O	-14%	9%	-1%	?	?
C(=C\c1ccccc1)/C=N/Nc1nncc(-c2ccccc2)n1	10%	.	.	3.2µM*	2.2µM*
Cc1cc(C)nc(N/N=C/c2cccc(Cl)c2)n1	?	-6%	-38%	6%	11µM*
O=C(NC(=S)Nc1ccc(N2CCOCC2)c(Cl)c1)C(c1ccccc1)c1ccccc1	-29%	17%	22%	5.6µM*	2.8µM*
COc1ccc(C(=O)N/C(=C\c2ccco2)C(=O)NC2CCS(=O)(=O)C2)cc1 (stereo unspecified)	-9%	-2%	-15%	5%	-10%
CCOc1ccc(N(CC(=O)N2CCN(c3ccc(F)cc3)CC2)S(=O)(=O)c2c(C)noc2C)cc1	3%	-1%	23µM*	-11%	1%
C[n+]1c(-c2ccccc2)cc2c(=Cc3ccccc3)c3ccccc3n21	.	21µM*	?	.	.
Cc1ccc(NS(=O)(=O)c2cc(N)ccc2Cl)c(C)c1	?	6%	1%	?	-9%
CCOc1ccc(/C=N/NC(=O)c2cc(-c3ccco3)nc3ccccc23)cc1	9%	4.1µM*	?	?	?
O=C(Nc1ccc(Cl)c(Cl)c1)Nc1nccs1	-8%	13µM*	2.3µM*	1%	-1%
CC(=O)c1c(C)[nH]c(=S)c(C#N)c1-c1ccc(Cl)cc1	7%	9%	-4%	?	?

Screening data from PubChem BioAssay.
